Measured values as given in PubChem BioAssay (NCATS).
Inconclusive results are not listed. A number with no mark means an inactive call. Active and inactive are the calls of the source. Calls follow the shape of the dose curve; as a rule, active = well fitted curve in the direction sought with a large enough effect; inconclusive = small, poorly fitted or top-dose-only effect, or another doubt; inactive = no such curve, though single readings can be large; an effect the other way counts as inactive or inconclusive.

Test system: not listed separately
Experiment: Counterscreen for APE1 Inhibitors: Fluorescent Dye Displacement Validation Assay (AID 1707);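 also: plate controls were ThO with dsDNA and no compound for no effect and ThO without dsDNA for full effect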
Conditions: fluorescent dye displacement from DNA; series mostly up to 57.1 µM; activity change, negative = inhibition: at the top concentration
Method in brief: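 Signal: ThO fluorescence (ex 480 nm/em 540 nm) on binding 50 nM dsDNA; displacement by test compound reduces it. Conditions: 250 nM dye, 50 mM Tris-HCl pH7.5, 2 mM MgCl2, 50mM NaCl, 0.01% Tween-20.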

SMILES	activity change, negative = inhibition [%]
CCCCCCCCCCCCCCC/C=C/[C@@H](O)[C@H](NC(=O)CCCCCCCCCCCCC)OC (tested in a mixture with another compound)	1.62
CNc1ncnc2c1ncn2[C@@H]1O[C@H](CO)[C@H](O)[C@H]1O	-0.25
NCCNC(=O)c1ccc(Cl)cc1	-0.677
NC(=NCCC[C@H](N)C(=O)O)NO	1.69
OC[C@H]1O[C@@H](n2cnc3c(Nc4ccccc4)ncnc32)[C@H](O)[C@H]1O	0.724
N[C@H](Cc1ccc(O)c(O)c1)C(=O)O	1.92
Nc1nc(Nc2ccccc2)nc2c1ncn2[C@@H]1O[C@H](CO)[C@H](O)[C@H]1O	-3.48
NC(=S)c1ccc[n+]([C@@H]2O[C@@H](COP(=O)([O-])OP(=O)(O)OC[C@H]3O[C@@H](n4cnc5c(N)ncnc54)[C@H](OP(=O)(O)O)[C@H]3O)C(O)C2O)c1 (stereo partly specified)	0.723
O=C(O)CC[C@H](NC(=O)c1ccccc1C(=O)O)C(=O)O	1.46
NCC1OC(O[C@@H]2[C@H](O)[C@@H](OC3C(O)C(N)CC(N)C3OC3OC(CO)C(O)C(O)C3N)O[C@@H]2CO)C(N)C(O)C1O (stereo partly specified)	-0.228
COc1cc(=O)n(C)c2c(OCC(O)C(C)(C)O)cccc12 (stereo unspecified)	-0.316
C[C@]12CCC(=O)C=C1CC[C@@H]1C2[C@@H](O)C[C@@]2(C)[C@H]1CC[C@]2(O)C(=O)CO (stereo partly specified)	1.75
CN1C(=O)CCC1c1cccnc1 (stereo unspecified)	1.72
CC(=O)O[C@H]1C[C@@H]2CCC3C(CC[C@@]4(C)[C@H]3C[C@H]([N+]3(C)CCCCC3)[C@@H]4OC(C)=O)[C@@]2(C)C[C@@H]1[N+]1(C)CCCCC1 (stereo partly specified)	-0.475
N=C(N)SCCc1cccc(CCSC(=N)N)c1	-0.736
Nc1nc(SCc2ccc([N+](=O)[O-])cc2)c2ncn([C@@H]3O[C@H](CO)[C@H](O)[C@H]3O)c2n1	-2.94

Biological target: Endonuclease 4 (Escherichia coli (strain K12)) (UniProt P0A6C1)
Experiment: Counterscreen for APE1 Inhibitors: qHTS Validation Assay for Inhibitors of Endonuclease IV (AID 1708); also: % is scaled to controls: 0 for no effect and ±100 for the full control effect
Conditions: E. coli endonuclease IV, DNA cleavage fluorescence; series mostly up to 57.1 µM; activity change, negative = inhibition: at the top concentration
Method in brief: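 Read-out: fluorescence rise (ex 525/em 598 nm) from incision of a TAMRA/BHQ-2 double-stranded THF abasic-site substrate (50 nM), measured kinetically; third-minus-first read difference gave reaction progress. Enzyme 2 nM.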

SMILES	activity change, negative = inhibition [%]
CNC(=O)[C@H]1O[C@@H](n2cnc3c(NCc4cccc(I)c4)ncnc32)[C@H](O)[C@H]1O	-5.86
CC(N)=NCCCC(N)C(=O)O (stereo unspecified)	-6.99
Cc1cn([C@H]2C[C@@H](N=[N+]=[N-])[C@@H](CO)O2)c(=O)[nH]c1=O	-4.74
CN=C(N)NCCCC(N)C(=O)O (stereo unspecified)	-8.51
COc1c2c(nc3ccccc13)OC(C(C)(O)CO)C2 (stereo unspecified)	-4.5
CC(C)C1NC(=O)[C@H](CCCCN)NC(=O)[C@@H](Cc2c[nH]c3ccccc23)NC(=O)[C@H](Cc2ccc(O)cc2)NC(=O)[C@H](C)N(C)C(=O)[C@H](Cc2ccccc2)NC1=O (stereo partly specified)	-5.7
NCCC(=O)NCCc1cnc[nH]1	-8.76
O=C(Cc1ccc(Cl)c(Cl)c1)OCCN1CCCC1	-10.1
NC(=O)C1=CN(C2OC(COP(=O)(O)OP(=O)(O)OC[C@H]3O[C@@H](n4cnc5c(N)ncnc54)[C@H](OP(=O)(O)O)[C@H]3O)C(O)C2O)C=CC1 (stereo partly specified)	-4.5
OC[C@H]1O[C@@H](n2cnc3c(NCCc4ccccc4)ncnc32)[C@H](O)[C@H]1O	-8.11
CCCCCCCCCCCCCCC/C=C/[C@@H](O)[C@H](NC(=O)CCCCCCCCCCCCC)OC (tested in a mixture with another compound)	-11
CNc1ncnc2c1ncn2[C@@H]1O[C@H](CO)[C@H](O)[C@H]1O	-11.1
NCCNC(=O)c1ccc(Cl)cc1	-5.14
NC(=NCCC[C@H](N)C(=O)O)NO	-4.02
OC[C@H]1O[C@@H](n2cnc3c(Nc4ccccc4)ncnc32)[C@H](O)[C@H]1O	-4.74
N[C@H](Cc1ccc(O)c(O)c1)C(=O)O	12.4
Nc1nc(Nc2ccccc2)nc2c1ncn2[C@@H]1O[C@H](CO)[C@H](O)[C@H]1O	-11
NC(=S)c1ccc[n+]([C@@H]2O[C@@H](COP(=O)([O-])OP(=O)(O)OC[C@H]3O[C@@H](n4cnc5c(N)ncnc54)[C@H](OP(=O)(O)O)[C@H]3O)C(O)C2O)c1 (stereo partly specified)	28.4
O=C(O)CC[C@H](NC(=O)c1ccccc1C(=O)O)C(=O)O	-10.6
NCC1OC(O[C@@H]2[C@H](O)[C@@H](OC3C(O)C(N)CC(N)C3OC3OC(CO)C(O)C(O)C3N)O[C@@H]2CO)C(N)C(O)C1O (stereo partly specified)	-5.62
COc1cc(=O)n(C)c2c(OCC(O)C(C)(C)O)cccc12 (stereo unspecified)	-9.16
C[C@]12CCC(=O)C=C1CC[C@@H]1C2[C@@H](O)C[C@@]2(C)[C@H]1CC[C@]2(O)C(=O)CO (stereo partly specified)	-7.07
CN1C(=O)CCC1c1cccnc1 (stereo unspecified)	-4.02
CC(=O)O[C@H]1C[C@@H]2CCC3C(CC[C@@]4(C)[C@H]3C[C@H]([N+]3(C)CCCCC3)[C@@H]4OC(C)=O)[C@@]2(C)C[C@@H]1[N+]1(C)CCCCC1 (stereo partly specified)	-5.06
N=C(N)SCCc1cccc(CCSC(=N)N)c1	-2.01
Nc1nc(SCc2ccc([N+](=O)[O-])cc2)c2ncn([C@@H]3O[C@H](CO)[C@H](O)[C@H]3O)c2n1	0

Test system: not listed separately
Experiment: qHTS for differential inhibitors of proliferation of Plasmodium falciparum line 7G8 (AID 1815);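 also: parasite growth measured after three days of incubation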; also: potency is read from the fitted curve at half-maximal effect;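 as to activity change, negative = inhibition: plate controls were vehicle wells for no effect and reference inhibitor wells for full effect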
Conditions: Plasmodium falciparum 7G8 proliferation inhibition; series mostly up to 28.7 µM; activity change, negative = inhibition: at the top concentration

SMILES	Potency	activity change, negative = inhibition [%]
CNC(=O)[C@H]1O[C@@H](n2cnc3c(NCc4cccc(I)c4)ncnc32)[C@H](O)[C@H]1O	7.94 µM (active)	
CC(N)=NCCCC(N)C(=O)O (stereo unspecified)		-11
Cc1cn([C@H]2C[C@@H](N=[N+]=[N-])[C@@H](CO)O2)c(=O)[nH]c1=O		21.2
CN=C(N)NCCCC(N)C(=O)O (stereo unspecified)		5.28
COc1c2c(nc3ccccc13)OC(C(C)(O)CO)C2 (stereo unspecified)		-11.4
CN1C2CC(OC(=O)C(CO)c3ccccc3)CC1C1OC12 (stereo unspecified)		-4.19
CC(C)C1NC(=O)[C@H](CCCCN)NC(=O)[C@@H](Cc2c[nH]c3ccccc23)NC(=O)[C@H](Cc2ccc(O)cc2)NC(=O)[C@H](C)N(C)C(=O)[C@H](Cc2ccccc2)NC1=O (stereo partly specified)		-21.4
NCCC(=O)NCCc1cnc[nH]1		-4.5
O=C(Cc1ccc(Cl)c(Cl)c1)OCCN1CCCC1		3.01
NC(=O)C1=CN(C2OC(COP(=O)(O)OP(=O)(O)OC[C@H]3O[C@@H](n4cnc5c(N)ncnc54)[C@H](OP(=O)(O)O)[C@H]3O)C(O)C2O)C=CC1 (stereo partly specified)		-13.6
OC[C@H]1O[C@@H](n2cnc3c(NCCc4ccccc4)ncnc32)[C@H](O)[C@H]1O		4.82
CCCCCCCCCCCCCCC/C=C/[C@@H](O)[C@H](NC(=O)CCCCCCCCCCCCC)OC (tested in a mixture with another compound)		-11.5
CNc1ncnc2c1ncn2[C@@H]1O[C@H](CO)[C@H](O)[C@H]1O		-10.2
NCCNC(=O)c1ccc(Cl)cc1		-16.5
NC(=NCCC[C@H](N)C(=O)O)NO		0.487
OC[C@H]1O[C@@H](n2cnc3c(Nc4ccccc4)ncnc32)[C@H](O)[C@H]1O		-0.102
N[C@H](Cc1ccc(O)c(O)c1)C(=O)O		-8.03
NC(=S)c1ccc[n+]([C@@H]2O[C@@H](COP(=O)([O-])OP(=O)(O)OC[C@H]3O[C@@H](n4cnc5c(N)ncnc54)[C@H](OP(=O)(O)O)[C@H]3O)C(O)C2O)c1 (stereo partly specified)		-5.51
O=C(O)CC[C@H](NC(=O)c1ccccc1C(=O)O)C(=O)O		3.15
NCC1OC(O[C@@H]2[C@H](O)[C@@H](OC3C(O)C(N)CC(N)C3OC3OC(CO)C(O)C(O)C3N)O[C@@H]2CO)C(N)C(O)C1O (stereo partly specified)		10.5
COc1cc(=O)n(C)c2c(OCC(O)C(C)(C)O)cccc12 (stereo unspecified)		-25.1
CN1C(=O)CCC1c1cccnc1 (stereo unspecified)		-10.6
CC(=O)O[C@H]1C[C@@H]2CCC3C(CC[C@@]4(C)[C@H]3C[C@H]([N+]3(C)CCCCC3)[C@@H]4OC(C)=O)[C@@]2(C)C[C@@H]1[N+]1(C)CCCCC1 (stereo partly specified)		-3.97
N=C(N)SCCc1cccc(CCSC(=N)N)c1	6.31 µM (active)	
